Assay results reported in PubChem BioAssay (NCI).
Compounds without any hit were thinned out: in the full panel of roughly 83,000, 20% have a hit.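 Plates (96-well) were seeded with cells, treated with compound at one concentration, and incubated for 48 hours before percent growth was determined.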 A number with no mark means an inactive call. Activity calls are given as the source filed them.

System: ACHN renal
Assay: NCI-60 one-dose screen, 48 h (100 = growth as untreated, 0 = no growth, -100 = all killed)
Conditions: 10 µM unless noted
Procedure: Growth inhibition of the ACHN human tumor cell line is measured as a screen for anti-cancer activity. Cells are grown in 96 well plates and exposed to the test compound for 48 hours. Compounds are tested at a single concentration, which is 10^-5 M for most compounds. The reported endpoint is percent growth (GI% or GIPRCNT), where numbers from 0 - 100% represent growth inhibition, and numbers from -100% - 0 represent cell death. For example, a value of 40 represents 60% growth inhibition. A value of 0 means no net growth occurred over the course of the experiment. A value of -40 indicates 40% of cells at the beginning of the experiment died by the end of the experiment. A value of -100 means all cells are dead at the end of the experiment.
NCI-60 Human Tumor Cell Lines Screen was performed using the standard one-dose NCI protocol, which is described in more detail at https://dtp.cancer.gov/discovery_development/nci-60/default.htm.
Compounds with GIPRCNT values below 10 were considered active. Activity score was based on GIPRCNT using the following formula: […]
Score is 0 for GIPRCNT values of 100 or above, 50 for GIPRCNT values of 0, and 100 for GIPRCNT values of -100.

| Structure (SMILES) | growth |
| --- | --- |
| NC(=Nc1ccc(N)cc1)C(N)=Nc1ccc(N)cc1 | 93.4% |
| O=C1c2ccccc2C(=O)c2cc(Cn3cc[n+](Cc4ccc5ccccc5c4)c3)ccc21 | 108% |
| CCCN1CCN(c2ccc3nc(-c4ccc5nc(-c6ccc(OCC)c(OCC)c6)[nH]c5c4)[nH]c3c2)CC1 | -28.9% (active) |
| Cc1c(C)c2c(c(C)c1NC(=O)/C=C\C(=O)O)CCC(C)(CCCC(C)CCCC(C)CCCC(C)C)O2 (stereo not given) | 45.5% |
| CCCCCCCCN(CCCCCCCC)C(=N)c1ccnc2ccccc12 | -89.3% (active) |
| O=C(Nc1ccccn1)[C@H](O)[C@@H](O)C(=O)N1CCOCC1 | 112% |
| O=C(CC1Sc2ccccc2NC1=O)NNc1ccc(F)cc1 (stereo not given) | 56.4% |
| Cc1nc(Nc2ccccn2)sc1C(=O)/C=C/c1ccc(Br)cc1 | 75.2% |
| Cl.[Pt].[c-]1ccccc1-c1ccccn1.c1ccc(P(c2ccccc2)C([PH+](c2ccccc2)c2ccccc2)[PH+](c2ccccc2)c2ccccc2)cc1 | 4.96% (active) |
| CCN1CCN(c2ccc(Nc3cc(-c4cccnc4Nc4c(Cl)c(OC)cc(OC)c4Cl)ncn3)cc2)CC1 | 42.6% |
| CCN(CC)CCOc1ccc(/C(=C(\C)c2ccc(OC)c(F)c2)c2ccc(Cl)cc2)cc1 | 89.8% |
| Cc1cc(N2CCCCC2)nc(N(CCNc2ccnc3cc(Cl)ccc23)Cc2ccccn2)n1 | 62% |
| CCN(CC)CCCNC(=O)c1ccc(N)cc1O | 98.3% |
| C=C1C(=O)O[C@H]2[C@H]1CC/C(COC(=O)/C=C\C(=O)NCc1ccc(Cn3c(=O)sn(-c4ccc(Cl)cc4)c3=O)cc1)=C\CC[C@@]1(C)O[C@@H]21 | -100% (active) |
| CCNCCNc1cc(-c2ccc(Cl)cc2)c(C#N)c2nc3ccccc3n12 | -60% (active) |
| N=c1ccn2c(n1)OC1C(O)C(CO)OC12 (stereo not given) | -15.9% (active) |
| Cc1[nH]c(-c2nc3ccccc3[nH]2)c(C)c1C(=O)N1CCOCC1 | 98.3% |
| O[C@H]1CO[C@H]2[C@@H]1OC[C@@H]2Oc1ccc(Nc2nc(Nc3ccc(F)c(Cl)c3)ncc2F)cc1Cl | 105% |
| CN=C1C=CC(=C(c2ccc(N(C)C)cc2)c2ccc(N(C)C)cc2)C=C1 | -53.4% (active) |
| O=C(CC12CC3CC(CC(C3)C1)C2)NCCOCCOCCOCCNC(=O)c1cc2c(o1)C(=O)c1ccccc1C2=O | -22.4% (active) |

| Structure (SMILES) | growth |
| --- | --- |
| O=C(/C=C/C12c3ccccc3C(c3ccccc31)C1C(=O)N(c3ccccc3)C(=O)C12)c1ccccc1 (stereo not given) | -15% (active) |
| Cn1nnnc1-c1ccc(N)cc1 | 98.7% |
| CNC(=O)c1c(NC(=O)c2ccc(C(C)(C)C)cc2)sc2c1CCC(=O)C2 | -45.9% (active) |
| O=C1Nc2ccccc2/C1=N/N=C/c1c[nH]c2ccccc12 | 48.3% |
| CC1(C)CC(=O)c2c(ccc(C(=O)C[C@H](N)CO)c2N)O1 | 46.2% |
| O=C1CCC(N2C(=O)c3cccc(NCCCC4CCN(CCNC(=O)c5cc6c(o5)C(=O)c5ccccc5C6=O)CC4)c3C2=O)C(=O)N1 (stereo not given) | -92.4% (active) |
| CCCCN(CCCC)CCCn1c(=O)c2sc3ncccc3c2n2nnc(-c3ccccc3)c12 | 97% |
| Cn1ncc2c(Nc3ccc(Br)cc3)nc(Nc3ccc(Br)cc3)nc21 | 40.1% |
| CSc1nc2sc3cc(Cl)ccc3n2c(=N)c1C#N | 78.9% |
| CC[C@@H](C[C@H](CCO)c1ccccc1)c1cc2ccccc2o1 | 99.1% |
| NS(=O)(=O)Oc1ccc(-c2sc3cc(O)ccc3c2C(=O)c2ccc(OCCN3CCCCC3)cc2)cc1 | 60.9% |
| CCOc1ccc2nc(-c3cccc(OCC(=O)NC(C)C)c3)nc(Nc3ccc(-c4cn[nH]c4)cc3)c2c1 | 7.49% (active) |
| O=C1Nc2ccccc2SC1c1ccccc1Cl (stereo not given) | 115% |
| Cc1nc(-c2ccccc2)cc2c(O)c(C(=O)N/N=C/c3ccc(N(C)C)cc3)[nH]c(=O)c12 | 67.5% |
| Nc1c(-c2nc3ccccc3c(=O)[nH]2)nnn1-c1ccc(Cl)cc1 | 87% |
| N=C(N)c1ccc(-c2ccc(-c3ccc(Cl)cc3Cl)o2)nc1 | 12.3% |
| COc1ccc(-c2c(N)n[nH]c2-c2ccccc2O)cc1OC | 102% |
| Cc1ccccc1NC(=O)CN(C)C | 99.6% |
| Cc1cc(-c2ccc(N(C)C)cc2)c2sc(=O)[nH]c2n1 | 83.2% |
| CCn1c(Sc2nnc(NC(=O)CCN3CCCC3)s2)nc2c1c(=O)n(C)c(=O)n2C | 100% |
